Screens as filed in PubChem.
Only some compounds are listed: those with a hit (about 19% of all), similar ones and a draw of the others.
KB-3-1 tox = kills parental KB-3-1 adenocarcinoma cells | 400,000 compounds, 1.4% hits | KB-3-1 viability, CellTiter-Glo ATP luminescence, 72 h | Potency, µM (top dose mostly 46.1 µM), hits mostly cytotoxic; note: nearly all actives have a fitted effect of over 60% in size
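Cytotoxicity in the drug-sensitive parental line KB-3-1 was scored as loss of CellTiter-Glo luminescence following 72 h incubation with compound. Values come from curve fitting of normalized concentration-response data.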
HT1080-NT tox = kills 2HG-producing HT-1080-NT fibrosarcoma cells; 360,000 compounds, 1.6% hits; HT-1080-NT fibrosarcoma viability, CellTiter-Glo ATP luminescence, 48 h; Potency, µM (highest dose often 46.1 µM), for inactives: at the highest dose activity, negative = less viability, actives largely listed as cytotoxic;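 note: NT is the 2HG producing partner of a matched IDH1 knockdown line; 0% = DMSO-treated cells and -100% = media-only wells without cells; nearly all actives have a fitted effect of over 55% in size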
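Compounds were tested in concentration-response format on HT-1080-NT cells for 48 hours at 37 degrees C. Cell viability came from CellTiter-Glo luminescence; curves were classified by r2, response magnitude and activity.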
HT1080 IDH1KD tx = kills HT-1080 cells with IDH1 knockdown; HT-1080 IDH1 knockdown viability, ATP luminescence, 48 h; Potency, µM (highest dose often 46.1 µM), for the others: at the highest dose activity, negative = toxicity, most hits filed as cytotoxic; 360,000 compounds, 2% hits; AID 686971;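 note: 0% = DMSO wells and -100% = cell-free medium wells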
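Cytotoxicity counter-line: IDH1KD HT-1080, 48 h, CellTiter-Glo. Curves classed by r2, magnitude and activity.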
TDP1 cell CPT = growth inhibition of DT40 Tdp1-/-;hTDP1 cells with camptothecin (screen for TDP1 inhibitors) | Potency, µM (titrated, usually from 46.2 µM), for the others: top-dose activity change, negative = growth inhibition, most hits filed as inhibitors | chicken DT40 Tdp1-/-;hTDP1 cells + 20 nM CPT, ATP luminescence, 48 h | 420,000 compounds, 12% hits | AID 686979; note: nearly all actives have a fitted effect of over 55% in size
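Chicken DT40 Tdp1-/- cells stably complemented with human TDP1 were seeded at 400 cells/well in medium containing 20 nM camptothecin, exposed to pin-transferred compounds, and grown at 37 °C for at least 48 hr. Viability was read as ATP luminescence.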
KB-V1 MDR tox = KB-V1 MDR subline cytotoxicity; KB-V1 MDR cells viability, CellTiter-Glo, 72 h; Potency, µM (highest dose often 46.1 µM), most hits filed as cytotoxic; 400,000 compounds, 3.4% hits; AID 1347076; note: nearly all actives have a fitted effect of over 60% in size
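KB-V1 MDR subline cells in DMEM (phenol-red free, 10% FBS) exposed to compounds in qHTS concentration series for 72 h at 37 degrees C. Viability read by CellTiter-Glo luminescence; concentration-effect curves fitted after normalization and correction.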
TDP1 cell noCPT = qHTS for Inhibitors of human tyrosyl-DNA phosphodiesterase 1 (TDP1): qHTS in cells in absence of CPT. 420,000 compounds, 15% hits. DT40 Tdp1-/- hTDP1 cells, no CPT, ATP luminescence, 48 h. Potency, µM (doses to about 46.2 µM), without a hit: top-dose activity change, negative = growth inhibition, hits mostly inhibitors. AID 686978, 2013; note: nearly all actives have a fitted effect of over 55% in size
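Seeded 400 DT40-hTDP1 cells/well (vehicle DMSO, no 20 nM CPT); pinned compounds; ≥48 hr at 37 °C; CellTiter-Glo luminescence as viability measure.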
Starred values were filed as active, the others as inactive; i = inactive; ? = inconclusive; nt = no result shown; [ ] = another dose, or the depositor's remark. Calls come from the whole dose curve; as a rule, active = well fitted curve in the direction sought with a large enough effect; inconclusive = small, poorly fitted or top-dose-only effect, or another doubt; inactive = no such curve, though single readings can be large; an effect the other way counts as inactive or inconclusive. Unless noted, % is set by controls: 0 for no effect and ±100 for the full control effect; potency is the fitted concentration of half-maximal effect.

SMILES | KB-3-1 tox | HT1080-NT tox | HT1080 IDH1KD tx | TDP1 cell CPT | KB-V1 MDR tox | TDP1 cell noCPT
CCCCN(C)CCNC(=O)c1c(C)oc2ncnc(N3CCOCC3)c12 | nt | nt | nt | 17% | nt | 6%
CCCN(CCC)C(=O)Cn1c(=O)n(-c2ccc(CC)cc2)c(=O)c2c3c(sc21)CCC3 | i | nt | nt | ? | i | 16µM*
CC(=O)Nc1ccc(-c2csc(NC(=O)C3CCN(S(=O)(=O)c4cccs4)CC3)n2)cc1 | i | -8% | ? | 16µM* | i | 8.2µM*
Cc1cccc(C(=O)Nc2ccc3nc(SCC(=O)N4CCc5ccccc54)sc3c2)c1 | i | nt | nt | 5.8µM* | i | 4.6µM*
OC(COc1ccccc1)CN1C2=NCCCN2c2ccccc21 (stereo unspecified) | i | 0% | 6% | ? | i | 10µM*
CN(c1ccccc1)S(=O)(=O)c1cccc(NC(=O)CSc2nncs2)c1 | ? | -7% | -10% | 7.3µM* | 4.1µM* | 8.2µM*
Cc1ccc(OCCCCN2CCCC(C)C2)c([N+](=O)[O-])c1 (stereo unspecified) | i | -2% | 4% | 18µM* | ? | 23µM*
COc1ccc(S(=O)(=O)N2CCC(C(=O)N[C@@H](C)C(=O)NC3CCCC3)CC2)cc1 | i | 0% | 11% | 16µM* | i | ?
CN(C)c1ccc(C(CNC(=O)c2ccc(C(C)(C)C)cc2)N2CCOCC2)cc1 (stereo unspecified) | i | nt | nt | 16µM* | i | 21µM*
CCC(C)NC(=O)c1c(C)oc2ncn(CC(C)C)c(=O)c12 (stereo unspecified) | i | nt | nt | -29% | i | ?
O=C(Cn1cnc2c(cnn2-c2ccc(F)cc2)c1=O)N1CCCc2ccccc21 | ? | -1% | -11% | -3% | 2.9µM* | -24%
O=C(O)CCCCCN1C(=O)/C(=C/c2ccncc2)SC1=S | i | 0% | -5% | 23µM* | i | 23µM*
CC(=O)N(C(C)=O)n1c(/C=C/c2ccc([N+](=O)[O-])cc2)nc2ccccc2c1=O | i | ? | ? | ? | i | ?
c1ccc(Cn2c(-c3ccccc3)c[n+]3c2SCCC3)cc1 | i | -3% | -24% | 2.9µM* | i | 2.3µM*
Cc1cccc(C(=O)N2CCC(=O)N(C(COCc3ccc(Cl)cc3)Cc3ccccc3)CC2)c1 (stereo unspecified) | ? | -16% | -18% | 21µM* | ? | 21µM*
OCC1(Cc2ccccc2)CCN(C2CCN(c3ccc(F)c(F)c3)CC2)CC1 | i | -26% | -24% | -29% | ? | 12µM*
CCc1nc2ccc(C(=O)Nc3cccc(OCC(=O)N(C)C)c3)cn2c1N(C=O)Cc1ccc(OC)cc1 | i | ? | 1% | ? | i | ?
COc1ccc(C)c2sc(NC(=O)c3ccc(S(=O)(=O)N4CCOCC4)cc3)nc12 | i | nt | nt | ? | i | ?
COc1ccccc1NC(=O)Nc1nc2ccc(S(N)(=O)=O)cc2s1 | i | -5% | -1% | ? | i | ?
COc1ccc([N+](=O)[O-])cc1NC(=O)C1C2C=CC(C2)C1C(=O)O (stereo unspecified) | i | 4% | 2% | 0% | i | -21%
COCCn1c(SCC(=O)N2CCc3ccccc32)nc2c(c1=O)SC(C)C2 (stereo unspecified) | i | -1% | 3% | ? | i | ?
O=C1C2CCCCN2C(=O)N1CCCCN1CCN(c2ccc([N+](=O)[O-])cc2)CC1 (stereo unspecified) | i | -12% | -1% | ? | i | 15µM*
CCOc1ccccc1NC(=O)c1cccc(NC(=O)c2ccco2)c1 | 2.6µM* | ? | 2.3µM* | 1.5µM* | ? | 1.6µM*
O=C(Nc1cccc(S(=O)(=O)N2CCCCC2)c1)C1CCCN1S(=O)(=O)c1ccccc1F (stereo unspecified) | nt | 0% | 2% | ? | nt | ?
